Assay [1] is described as follows: Cell Viability - SH-SY5Y (AID 544; active = well fitted curve in the direction sought with a large enough effect; an effect the other way counts as inactive or inconclusive;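 note: 0% = DMSO alone and -100% = 100 µM tamoxifen; nearly all actives have a fitted effect of over 55% in size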). As to conditions: SH-SY5Y neuroblastoma cell viability; viability change, negative = cytotoxic: at 92.2 µM (top of the series). The essentials:
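Luminescent ATP read-out (CellTiter-Glo) measures loss of viable SH-SY5Y neuroblastoma cells after 40 hr compound exposure at 37 °C. AC50 values derive from standard Hill modelling of qHTS concentration-response data.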

Assay [2] in a line: Cellular Toxicity (caspase-3) N2a (AID 665; active = well fitted curve in the direction sought with a large enough effect; an effect the other way counts as inactive or inconclusive;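 note: compound exposure lasted 16 h at 37 °C before readout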). As to conditions: N2a cells, luminescence, normalized: DMSO 0%, 10 µM staurosporine 100%; at 92.2 µM (top of the series). The method in brief: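 N2a cells, 1500/well, 5 h settle at 37 °C; cpd 16 h, 37 °C; Caspase-Glo 3/7, 1 h RT; luminescence. Norm: DMSO = 0, 10 uM staurosporine = 100%. AC50, Hill fit.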
Assay [3] can be described thus: Cell Viability - LYMP2-009 (AID 968; active = well fitted curve in the direction sought with a large enough effect; an effect the other way counts as inactive or inconclusive;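 note: cells exposed to compound for 24 h at 37 °C; 0% = DMSO alone and the full-kill end = tetraoctylammonium bromide at 92 µM; nearly all actives have a fitted effect of over 55% in size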).
Assay [4] is described as follows: Cell Viability - LYMP2-017 (AID 972; active = well fitted curve in the direction sought with a large enough effect; an effect the other way counts as inactive or inconclusive;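 note: cells exposed to compound for 24 hours at 37 °C; % is set by controls: 0 for no effect and ±100 for the full control effect; nearly all actives have a fitted effect of over 55% in size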). The method in brief:
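2500 cells/well, 5 h 37 C; cpd 24 h 37 C in complete medium; CellTiter-Glo, 30 min RT; luminescence (ATP). AC50 via Hill fit, qHTS.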

Assay [5] in a line: qHTS Assay for Identification of Small Molecule Inducers of Hypoxia Response (AID 2120; active = well fitted curve in the direction sought with a large enough effect in the signal ratio, with a control signal flat, not every such curve was filed as active; the % refers to the signal ratio; note: 0% is about no effect). The method in brief:
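ME-180 HRE-bla cells plated in Opti-MEM/0.5% dialyzed FBS, rested 4-5 h, then dosed with compound titrations by pin tool. After 17 h at 37 degrees C, CCF4 dye loaded 2.5 h at RT; 460/530 nm ratio gave %Activity and AC50.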
Background: In qHTS, concentration-response curves come from the screen itself.

The target of assay [6] is Bile acid receptor (Homo sapiens) (UniProt Q96RI1). The experiment in a line: qHTS assay for small molecule antagonists of farnesoid X receptor signaling (AID 588526). Note: % is set by controls: 0 for no effect and ±100 for the full control effect. The method in brief: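 Antagonist mode: titrated compounds tested against chenodeoxycholic acid stimulation (normalized to 50 uM CDCA and DMSO) in GeneBLAzer HEK293T cells for 16 h. Beta-lactamase read by CCF4 fluorescence; IC50 from Hill fits.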
Chain of Bile acid receptor (Homo sapiens) (Q96RI1 whole entry, looked up): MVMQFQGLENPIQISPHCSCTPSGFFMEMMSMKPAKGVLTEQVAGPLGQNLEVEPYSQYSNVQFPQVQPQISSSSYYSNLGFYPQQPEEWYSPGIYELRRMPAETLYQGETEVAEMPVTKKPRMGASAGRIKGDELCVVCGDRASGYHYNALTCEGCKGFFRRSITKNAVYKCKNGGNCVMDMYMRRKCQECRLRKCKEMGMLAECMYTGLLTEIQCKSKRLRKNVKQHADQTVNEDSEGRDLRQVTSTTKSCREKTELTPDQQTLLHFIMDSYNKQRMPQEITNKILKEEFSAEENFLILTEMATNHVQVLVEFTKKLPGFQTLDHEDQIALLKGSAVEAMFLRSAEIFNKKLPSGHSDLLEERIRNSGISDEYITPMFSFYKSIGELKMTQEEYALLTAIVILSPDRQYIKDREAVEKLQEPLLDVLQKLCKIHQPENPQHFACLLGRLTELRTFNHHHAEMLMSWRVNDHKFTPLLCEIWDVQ

For assay [7] the target is unchanged. The experiment in a line: qHTS assay for small molecule agonists of farnesoid X receptor signaling (AID 588527).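 Note: 0% = vehicle basal and 100% = reference agonist.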 The settings on record: HEK293T FXR-UAS-bla, beta-lactamase ratio, 16 h; stronger effect = higher value. The essentials: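 FXR-UAS-bla HEK293T, 10% dialyzed FBS; cpds up to 92 uM titration, 16 h 37 C; CCF4 dye 2 h RT; fluorescence. Normalized to chenodeoxycholic acid 100 uM (100%) and DMSO (0%); Hill fit gives EC50, efficacy.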

Assay [8] in a line: qHTS assay for small molecule antagonists of peroxisome proliferator-activated receptor delta signaling (AID 588535).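 Note: cells co-treated with a PPAR-delta agonist as stimulator during compound exposure.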 The settings on record: HEK293T PPARd-UAS-bla, beta-lactamase FRET ratio, 18 h; 460 nm channel. The essentials: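 Antagonist-mode beta-lactamase reporter (GeneBLAzer PPAR-delta-UAS-bla) in HEK293T cells, 2% charcoal/dextran FBS, 4000 cells/well. Compound titrations, 18 h at 37 C; CCF4 ratio read, IC50 and efficacy from Hill fits.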

Assay [9] has as its target Vitamin D3 receptor (Homo sapiens) (UniProt P11473). Briefly: qHTS assay for small molecule antagonists of vitamin D receptor signaling (AID 588541).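 Note: receptor activated by calcitriol during compound treatment; % is set by controls: 0 for no effect and ±100 for the full control effect.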 The essentials: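 VDR-UAS-bla HEK293T cells in 2% charcoal-stripped FBS were stimulated with 1-alpha,25-dihydroxyvitamin D3 (3 nM final) plus compound for 16 h at 37 C. The beta-lactamase CCF4 readout was normalized to 50 nM agonist and DMSO, and Hill fits gave IC50.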

The target is the same in assay [10]. Briefly: qHTS assay for small molecule agonists of vitamin D receptor signaling (AID 588543).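 Note: 0% = DMSO basal and 100% = reference agonist control.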 The essentials: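 qHTS in agonist mode: compound titrations stimulate a VDR-driven β-lactamase reporter in HEK293T cells over 16 h at 37 °C. Response normalized to 50 nM 1α,25-dihydroxyvitamin D3 = 100%, DMSO = 0%; Hill fitting gives EC50 and maximal response.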
Assay [11] in a line: qHTS assay for small molecule disruptors of the mitochondrial membrane potential - 5 hr assay (AID 651755). Note: % is set by controls: 0 for no effect and ±100 for the full control effect; nearly all actives have a fitted effect of over 40% in size. The essentials: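 HepG2 cells (2,000/well), attached overnight, exposed to compound 5 hr at 37C, then Mito-MPS dye 30 min. Fluorescence read for monomers (490/535 nm) and aggregates (540/590 nm).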
Assay [12] can be described thus: qHTS assay for small molecule activators of the human pregnane X receptor (PXR) signaling pathway (AID 720659; call rule not given here; note: 0% is about no effect).
The nature of assay [13]: Cell Viability - BJ (AID 421).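 Note: potency is the fitted concentration of half-maximal effect; cells exposed to compound for 40 hours at 37 °C before readout.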 The settings on record: BJ fibroblast viability, qHTS. The method in brief:
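Luminescent ATP signal (CellTiter-Glo, 20 min at room temperature) served as the read-out of viable BJ cells after 40 hours of compound treatment. Responses were scaled between DMSO and 100 uM tamoxifen, and AC50 values were obtained by Hill modeling.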

Assay [14] in a line: qHTS assay for small molecule agonists of the antioxidant response element (ARE) signaling pathway (AID 651741; active = well fitted activation curve with a large enough effect in the signal ratio; the % refers to the signal ratio; note: potency is the fitted concentration of half-maximal effect; for activation: % of control where 0% means no effect). The essentials:
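CellSensor ARE-bla HepG2 cells (2,000/well) carrying ARE-driven beta-lactamase, exposed 16 h at 37 C. LiveBLAzer B/G FRET substrate added for 2 h at room temperature; fluorescence intensity read.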

The nature of assay [15]: qHTS assay for small molecule activators of the nuclear factor-kappa B (NF-kB) signaling pathway (AID 651749; active = well fitted activation curve with a large enough effect in the signal ratio; the % refers to the signal ratio; note: % of control where 0% means no effect). The settings on record: NF-kB-bla ME-180 cells, beta-lactamase FRET ratio, 16 h; activation: stronger effect = higher value. The essentials:
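NF-kB-bla ME-180 cells carrying a beta-lactamase reporter under an NF-kB response element, 2,000 cells/well, exposed to compound for 16 hr at 37C; FRET-based beta-lactamase fluorescence read-out of pathway activation.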

A short description of assay [16]: qHTS assay for small molecule agonists of the antioxidant response element (ARE) signaling pathway measured by Nrf2-dependant transcriptional activity - cell viability counter screen (AID 720653; active = well fitted curve in the direction sought with a large enough effect in the repeat runs; an effect the other way counts as inactive or inconclusive; note: % is set by controls: 0 for no effect and ±100 for the full control effect). As to conditions: ARE-bla HepG2 viability, CellTiter-Glo ATP luminescence, 16 h; stronger effect = lower value. The essentials: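 ARE-bla HepG2 cells treated with compounds for 16 h at 37C; this counter screen measures viability as intracellular ATP by CellTiter-Glo luminescence after 30 min at room temperature.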

Assay [17] deals with Retinoic acid receptor RXR-alpha (Homo sapiens) (UniProt P19793). The experiment in a line: qHTS assay for small molecule antagonists of retinoid X receptor alpha signaling (AID 588546; active = well fitted inhibition curve with a large enough effect in the signal ratio, with a control signal flat, not every such curve was filed as active; the % refers to the signal ratio;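 note: cells stimulated with 9-cis-retinoic acid as agonist; % is set by controls: 0 for no effect and ±100 for the full control effect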). The settings on record: HEK293T RXRa-UAS-bla, beta-lactamase ratio, antagonist mode. The method in brief:
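Beta-lactamase reporter inhibition, read as CCF4 fluorescence ratio (ex 405, em 460/530 nm) after 2 h at RT. HEK293T UAS-bla cells, 2500/well, were stimulated with 9-cis-RA at 500 or 100 nM final alongside test compound for 18 h at 37 C.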

A short description of assay [18]: Cell Viability - LYMP1-003 - Assay at 40 hr (AID 964; active = well fitted curve in the direction sought with a large enough effect; an effect the other way counts as inactive or inconclusive; note: % is set by controls: 0 for no effect and ±100 for the full control effect; nearly all actives have a fitted effect of over 60% in size). The essentials:
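Cells were seeded at 2500 per well and incubated 5 hr at 37 C. Compounds were added across a concentration series and left 40 hr at 37 C. CellTiter-Glo was added for 30 min at room temperature before luminescence reading.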

Assay [19] addresses Thyroid hormone receptor beta (Homo sapiens) (UniProt P10828). The experiment in a line: qHTS assay for small molecule agonists of thyroid hormone receptor beta signaling (AID 588545). The method in brief:
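Agonist-mode beta-lactamase reporter assay, HEK 293 cells, 2% charcoal/dextran FBS; cells plated 4 hrs, compound 18 hrs at 37 C, CCF4 2 hrs RT. Normalized to 10 nM T3 (100%) and DMSO (0%); Hill fit gives EC50, efficacy.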

Assay [20] is described as follows: KB-8-5-11 P-gp reporter qHTS against the NCATS DSHEA and TCM libraries (AID 1919977; active = well fitted curve in the direction sought with a large enough effect; an effect the other way counts as inactive or inconclusive; note: 0% is about no effect). The essentials:
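Cells were seeded, allowed ~4 h to attach, dosed by pin tool (substance titrations), incubated ~72 h at 37C, then lysed with CellTiter-Glo for 30 min at room temperature before luminescence reading.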

We go through twelve compounds from PubChem BioAssay (NCATS).

Where “and” joins values, the source holds several entries; their conditions need not be identical. Equal values may be shown once. Inconclusive results are not listed. Calls of active or inactive are those of the source. Unless noted, calls come from the whole dose curve.

Chain of Thyroid hormone receptor beta (Homo sapiens) (P10828 whole entry, looked up): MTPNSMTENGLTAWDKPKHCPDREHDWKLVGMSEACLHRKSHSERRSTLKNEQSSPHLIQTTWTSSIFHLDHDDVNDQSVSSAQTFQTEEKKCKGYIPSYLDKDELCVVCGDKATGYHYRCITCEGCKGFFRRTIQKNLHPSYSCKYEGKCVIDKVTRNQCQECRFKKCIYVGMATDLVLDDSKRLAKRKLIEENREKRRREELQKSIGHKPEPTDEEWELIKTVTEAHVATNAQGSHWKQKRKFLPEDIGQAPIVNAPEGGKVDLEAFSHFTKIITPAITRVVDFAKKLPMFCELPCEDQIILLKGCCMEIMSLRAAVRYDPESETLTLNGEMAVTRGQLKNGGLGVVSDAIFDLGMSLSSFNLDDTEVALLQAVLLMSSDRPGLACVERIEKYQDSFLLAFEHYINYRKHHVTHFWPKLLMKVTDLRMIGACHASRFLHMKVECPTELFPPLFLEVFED
Chain of Vitamin D3 receptor (Homo sapiens) (P11473 whole entry, looked up): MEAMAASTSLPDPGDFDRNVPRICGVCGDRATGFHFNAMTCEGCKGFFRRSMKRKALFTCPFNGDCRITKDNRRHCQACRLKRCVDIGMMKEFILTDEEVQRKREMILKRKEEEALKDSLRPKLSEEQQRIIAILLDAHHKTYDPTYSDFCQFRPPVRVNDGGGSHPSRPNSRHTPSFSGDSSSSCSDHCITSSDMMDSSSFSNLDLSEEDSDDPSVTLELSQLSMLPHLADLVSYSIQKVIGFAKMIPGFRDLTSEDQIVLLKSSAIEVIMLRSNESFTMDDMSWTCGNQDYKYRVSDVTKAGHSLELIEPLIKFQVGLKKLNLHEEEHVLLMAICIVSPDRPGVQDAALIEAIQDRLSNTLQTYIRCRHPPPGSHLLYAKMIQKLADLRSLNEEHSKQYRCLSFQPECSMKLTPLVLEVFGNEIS
Chain of Retinoic acid receptor RXR-alpha (Homo sapiens) (P19793 whole entry, looked up): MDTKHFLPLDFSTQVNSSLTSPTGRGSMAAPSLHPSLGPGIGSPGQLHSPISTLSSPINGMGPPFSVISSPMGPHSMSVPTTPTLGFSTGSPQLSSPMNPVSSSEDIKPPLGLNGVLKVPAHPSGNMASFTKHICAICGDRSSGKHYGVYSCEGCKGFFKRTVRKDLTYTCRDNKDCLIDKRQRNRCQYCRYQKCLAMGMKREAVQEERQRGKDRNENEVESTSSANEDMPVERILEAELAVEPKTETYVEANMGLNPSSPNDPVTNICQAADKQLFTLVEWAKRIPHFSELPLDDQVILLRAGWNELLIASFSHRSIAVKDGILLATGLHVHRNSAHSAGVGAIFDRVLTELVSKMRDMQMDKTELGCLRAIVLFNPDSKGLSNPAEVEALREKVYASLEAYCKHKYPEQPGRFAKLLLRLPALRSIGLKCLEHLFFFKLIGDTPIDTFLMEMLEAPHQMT

Regarding `C1CCC2CCCCC2C1` (configuration not stated), the Potency result in assay [1], in assay [3], in assay [4] and in assay [11] was “inactive” in each case. Also, in assay [2], the caspase-3 activation is -0.192% (inactive). Also, the compound was called inactive in [5], in [6], in assay [9], in [10] and in [12]. The activation in [7] was -3.01% (inactive). The max response in assay [8] was -10.8%.

For the compound `Cc1cccc([N+](=O)[O-])c1`, the Potency in assay [13] is > 92 µM (inactive). Also, the Potency result in assay [1], in [3] and in assay [14] was “inactive” throughout. Further, the caspase-3 activation in assay [2] is 2.99% (inactive). Besides, the call in assay [5], in assay [6], in assay [9] and in assay [10] was inactive. Besides, the activation in assay [7] is -1.63% (inactive) and -0.0408% (inactive); in assay [15], -0.494% (inactive) and -2.2% (inactive). Also, the max response in [8] was 12.7% and -9.62%; in assay [16], -0.821% (inactive) and -5.67% (inactive).

Take `Cc1ccc(O)c(C)c1`: the Potency in assay [13] was > 92 µM (inactive); in [14], 398 µM (active). The Potency result in assay [1], in [3], in [4] and in [11] was “inactive” each time. The caspase-3 activation in assay [2] is 3.54% (inactive). The result in assay [5] was inactive. The max response was -17.8% and 29.7% in assay [8]; 0.533% (inactive) and 0.504% (inactive) and 10.6% (inactive) in assay [17]; -4.5% (inactive) and -1.52% (inactive) in assay [16]. Also, the activation in [15] was 0.131% (inactive) and -0.324% (inactive) and 1.7% (inactive).

As for `CN=C=S`, the Potency in assay [13] was > 92 µM (inactive). Also, the Potency entry in assay [18], in assay [3], in assay [14] and in assay [11] was “inactive” each time. In addition, the result in assay [5], in assay [6], in [9], in [10], in assay [19] and in assay [12] was inactive. Moreover, the activation in assay [7] is 2.73% (inactive) and -2.27% (inactive); in [15], 0.411% (inactive) and -0.263% (inactive). The max response is 11.4% in assay [8]; 0.0175% (inactive) and -8.56% (inactive) in assay [17].

On to `C=CCOC(=O)c1ccccc1N`, for which, in [13], the Potency is > 92 µM (inactive). The Potency entry in [1] and in [18] was “inactive” throughout. In addition, in assay [2], the caspase-3 activation was -3.47% (inactive). In addition, the result in [5], in [9], in assay [10], in assay [19] and in [12] was inactive. For the same compound, the max response in [8] was 8.66%; in assay [17], 2.96% (inactive); in assay [16], 4.08% (inactive).

Regarding `Nc1ccccc1Cl`, the Potency result in assay [1], in [18], in assay [3], in assay [4], in [14] and in assay [11] was “inactive” in each case. Also, in assay [2], the caspase-3 activation was 1.48% (inactive). The compound was called inactive in [5], in assay [6], in assay [9], in assay [10], in assay [19] and in assay [12]. In addition, the activation in [7] is -1.66% (inactive); in assay [15] it was 0.524% (inactive). Besides, the max response in assay [8] is 6.02%; in assay [16], 8.24% (inactive).

With `[O-][Br+2]([O-])O`, in assay [13], the Potency was > 92 µM (inactive). For the same compound, the caspase-3 activation in assay [2] was -9.36% (inactive) and -10.4% (inactive). Moreover, the Potency result in [18], in [3], in assay [14] and in assay [11] was “inactive” in each case. The result in assay [5], in [9] and in [10] was inactive. For the same compound, the max response in [17] was 9.17% (inactive) and 7.78% (inactive); in assay [16] it was 3.23% (inactive) and -1.6% (inactive). Also, the activation in assay [15] was 0.211% (inactive) and 0.528% (inactive).

In the case of `ClCBr`, the Potency in [13] is > 92 µM (inactive). Further, the Potency result in [4] was “inactive”. Moreover, the compound was classed as inactive in [5], in [6], in [9], in [10], in assay [19] and in assay [12]. Moreover, the activation in assay [7] is -2.9% (inactive). Moreover, the max response in assay [8] is 36.6%.

Turning to `C=CCc1ccc(OC)c(OC)c1`, the activation in assay [7] is 0.141% (inactive). The Potency result in [20] is “inactive”.

For `C=C(Cl)Cl`, the Potency entry in [1], in assay [18], in assay [4], in [14] and in [11] was “inactive” each time. Also, the caspase-3 activation in assay [2] was 1.75% (inactive). Besides, the compound was classed as inactive in [5] and in [12]. Also, the max response is -8.55% in assay [8], -1.27% (inactive) in assay [17] and -2.66% (inactive) in [16].

As for `CCSC(=O)Cl`, the Potency in assay [13] is > 92 µM (inactive). Besides, the Potency entry in [1] and in assay [14] was “inactive” in each case. Further, in [2], the caspase-3 activation was -2.14% (inactive). In addition, the call in [5], in [6], in assay [9], in assay [10] and in assay [12] was inactive. Besides, the activation in assay [7] is -1.31% (inactive); in [15] it was -1.04% (inactive). Besides, the max response in assay [17] was 1.25% (inactive).

On to `OCC(Br)CBr` (configuration not stated), for which the Potency entry in assay [1], in assay [18], in assay [3], in assay [4], in assay [14] and in [11] was “inactive” in each case. For the same compound, in assay [2], the caspase-3 activation is -2.35% (inactive). In addition, the outcome in assay [5], in assay [6], in [9], in assay [10] and in assay [12] was inactive. In assay [7], the activation was 0.562% (inactive). In addition, in assay [8], the max response worked out at 7.4%.
